Measured values taken from ChEMBL document CHEMBL1961873, “Compounds: GSK PKIS; Assays: Nanosyn kinase panel” (2012).

Experiments:
[1] = molecular target: Protein kinase C gamma type (Homo sapiens) (UniProt P05129); conditions: at 1 µM;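 further: each value is an averaged percent inhibition of the enzyme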
[2] = molecular target: T1, Protein kinase C iota type (Homo sapiens) (UniProt P41743); conditions: at 0.1 µM
T1 sequence (whole entry): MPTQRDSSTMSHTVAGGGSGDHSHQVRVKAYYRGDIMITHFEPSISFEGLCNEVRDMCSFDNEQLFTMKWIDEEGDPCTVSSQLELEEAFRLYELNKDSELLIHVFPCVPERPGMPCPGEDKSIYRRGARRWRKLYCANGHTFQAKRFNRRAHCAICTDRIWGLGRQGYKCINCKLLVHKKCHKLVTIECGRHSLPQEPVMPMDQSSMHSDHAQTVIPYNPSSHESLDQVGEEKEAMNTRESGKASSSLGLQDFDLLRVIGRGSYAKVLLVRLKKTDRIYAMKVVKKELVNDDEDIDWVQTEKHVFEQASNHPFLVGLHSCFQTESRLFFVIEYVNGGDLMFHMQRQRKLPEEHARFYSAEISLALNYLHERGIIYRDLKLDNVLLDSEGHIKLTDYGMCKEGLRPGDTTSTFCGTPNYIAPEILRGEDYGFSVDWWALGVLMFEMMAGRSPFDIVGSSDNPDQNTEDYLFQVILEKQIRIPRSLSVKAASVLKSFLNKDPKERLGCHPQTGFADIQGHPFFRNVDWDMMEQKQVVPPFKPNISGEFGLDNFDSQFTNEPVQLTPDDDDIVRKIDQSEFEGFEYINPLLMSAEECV

[3] = molecular target: T1, Protein kinase C iota type (Homo sapiens); conditions: at 1 µM
[4] = molecular target: Protein kinase C theta type (Homo sapiens) (UniProt Q04759); conditions: at 0.1 µM
[5] = molecular target: Protein kinase C theta type (Homo sapiens) (UniProt Q04759); conditions: at 1 µM
[6] = molecular target: Protein kinase C beta type (Homo sapiens) (UniProt P05771); conditions: at 0.1 µM
[7] = molecular target: Protein kinase C beta type (Homo sapiens) (UniProt P05771); conditions: at 1 µM
[8] = molecular target: T2, Serine/threonine-protein kinase D1 (Homo sapiens) (UniProt Q15139); conditions: at 0.1 µM
T2 sequence (whole entry): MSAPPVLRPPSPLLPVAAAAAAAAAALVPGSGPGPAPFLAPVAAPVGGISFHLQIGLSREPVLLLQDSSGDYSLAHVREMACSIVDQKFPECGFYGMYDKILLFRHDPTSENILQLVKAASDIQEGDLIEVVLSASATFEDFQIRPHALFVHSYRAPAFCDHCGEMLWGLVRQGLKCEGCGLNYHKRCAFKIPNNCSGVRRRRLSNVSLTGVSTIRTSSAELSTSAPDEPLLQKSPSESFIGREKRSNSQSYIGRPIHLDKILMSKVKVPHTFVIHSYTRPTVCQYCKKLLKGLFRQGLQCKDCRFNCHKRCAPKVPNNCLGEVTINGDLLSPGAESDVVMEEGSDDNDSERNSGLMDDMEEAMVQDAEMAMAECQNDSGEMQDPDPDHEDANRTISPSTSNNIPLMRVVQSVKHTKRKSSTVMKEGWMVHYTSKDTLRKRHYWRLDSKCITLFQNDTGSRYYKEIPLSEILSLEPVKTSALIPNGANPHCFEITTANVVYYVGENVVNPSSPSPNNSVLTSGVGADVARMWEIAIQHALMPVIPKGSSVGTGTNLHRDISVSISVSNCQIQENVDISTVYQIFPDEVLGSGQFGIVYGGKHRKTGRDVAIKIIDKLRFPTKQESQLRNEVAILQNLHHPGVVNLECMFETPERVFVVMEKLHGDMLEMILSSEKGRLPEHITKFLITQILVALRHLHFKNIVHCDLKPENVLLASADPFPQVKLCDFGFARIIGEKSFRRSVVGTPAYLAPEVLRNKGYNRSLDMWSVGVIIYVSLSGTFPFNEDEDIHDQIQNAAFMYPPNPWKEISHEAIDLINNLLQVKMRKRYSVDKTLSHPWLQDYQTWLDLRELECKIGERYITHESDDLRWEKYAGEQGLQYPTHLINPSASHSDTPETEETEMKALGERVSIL

[9] = molecular target: T2, Serine/threonine-protein kinase D1 (Homo sapiens); conditions: at 1 µM
[10] = molecular target: T3, Serine/threonine-protein kinase D2 (Homo sapiens) (UniProt Q9BZL6); conditions: at 0.1 µM
T3 sequence (whole entry): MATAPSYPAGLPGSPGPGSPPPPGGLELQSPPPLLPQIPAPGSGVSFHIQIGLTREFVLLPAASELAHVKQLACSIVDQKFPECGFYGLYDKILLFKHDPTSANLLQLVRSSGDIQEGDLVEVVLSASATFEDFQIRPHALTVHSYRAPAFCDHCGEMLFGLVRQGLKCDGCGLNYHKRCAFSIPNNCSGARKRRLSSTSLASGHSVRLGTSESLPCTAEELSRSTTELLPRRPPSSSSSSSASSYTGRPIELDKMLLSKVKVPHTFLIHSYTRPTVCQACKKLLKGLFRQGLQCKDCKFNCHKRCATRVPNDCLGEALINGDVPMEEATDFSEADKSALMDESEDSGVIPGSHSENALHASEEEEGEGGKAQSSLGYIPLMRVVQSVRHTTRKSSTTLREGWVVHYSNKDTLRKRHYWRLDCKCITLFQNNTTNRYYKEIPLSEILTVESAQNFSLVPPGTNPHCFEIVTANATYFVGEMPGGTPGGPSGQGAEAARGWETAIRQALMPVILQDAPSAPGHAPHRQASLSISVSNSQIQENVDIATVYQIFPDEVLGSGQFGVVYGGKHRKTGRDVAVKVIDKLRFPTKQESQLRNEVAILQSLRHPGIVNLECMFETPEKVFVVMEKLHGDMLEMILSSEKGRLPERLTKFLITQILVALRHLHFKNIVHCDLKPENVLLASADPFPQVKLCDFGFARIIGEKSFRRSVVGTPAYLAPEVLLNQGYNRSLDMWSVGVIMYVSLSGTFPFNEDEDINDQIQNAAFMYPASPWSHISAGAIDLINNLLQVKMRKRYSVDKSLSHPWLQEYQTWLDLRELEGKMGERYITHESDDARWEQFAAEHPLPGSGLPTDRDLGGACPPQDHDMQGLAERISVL

[11] = molecular target: T3, Serine/threonine-protein kinase D2 (Homo sapiens); conditions: at 1 µM
[12] = molecular target: T4, Serine/threonine-protein kinase D3 (Homo sapiens) (UniProt O94806); conditions: at 0.1 µM
T4 sequence (whole entry): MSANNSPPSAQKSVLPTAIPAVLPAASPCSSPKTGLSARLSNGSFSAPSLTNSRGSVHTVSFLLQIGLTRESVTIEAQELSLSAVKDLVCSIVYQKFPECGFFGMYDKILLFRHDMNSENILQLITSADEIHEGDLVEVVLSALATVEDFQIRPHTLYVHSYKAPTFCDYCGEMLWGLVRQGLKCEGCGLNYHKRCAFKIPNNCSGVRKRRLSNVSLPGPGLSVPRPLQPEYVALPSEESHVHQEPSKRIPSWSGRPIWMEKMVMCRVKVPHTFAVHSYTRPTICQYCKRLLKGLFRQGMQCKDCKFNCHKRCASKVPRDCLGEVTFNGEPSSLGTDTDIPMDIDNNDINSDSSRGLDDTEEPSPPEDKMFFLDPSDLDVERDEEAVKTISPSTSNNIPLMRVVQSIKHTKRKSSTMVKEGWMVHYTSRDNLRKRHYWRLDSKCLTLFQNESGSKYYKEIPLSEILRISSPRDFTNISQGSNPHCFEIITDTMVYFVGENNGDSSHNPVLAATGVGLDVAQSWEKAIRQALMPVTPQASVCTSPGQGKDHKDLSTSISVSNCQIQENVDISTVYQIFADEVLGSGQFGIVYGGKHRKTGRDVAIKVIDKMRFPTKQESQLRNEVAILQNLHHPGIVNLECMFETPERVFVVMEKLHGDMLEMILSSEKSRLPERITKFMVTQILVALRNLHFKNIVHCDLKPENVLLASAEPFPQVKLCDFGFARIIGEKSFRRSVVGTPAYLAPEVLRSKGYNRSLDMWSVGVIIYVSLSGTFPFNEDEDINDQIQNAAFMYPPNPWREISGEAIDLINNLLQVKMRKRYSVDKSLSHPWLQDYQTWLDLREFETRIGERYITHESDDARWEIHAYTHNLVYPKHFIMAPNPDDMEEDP

[13] = molecular target: T4, Serine/threonine-protein kinase D3 (Homo sapiens); conditions: at 1 µM
[14] = molecular target: T5, cGMP-dependent protein kinase 1 (Homo sapiens) (UniProt Q13976); conditions: at 0.1 µM
T5 sequence (whole entry): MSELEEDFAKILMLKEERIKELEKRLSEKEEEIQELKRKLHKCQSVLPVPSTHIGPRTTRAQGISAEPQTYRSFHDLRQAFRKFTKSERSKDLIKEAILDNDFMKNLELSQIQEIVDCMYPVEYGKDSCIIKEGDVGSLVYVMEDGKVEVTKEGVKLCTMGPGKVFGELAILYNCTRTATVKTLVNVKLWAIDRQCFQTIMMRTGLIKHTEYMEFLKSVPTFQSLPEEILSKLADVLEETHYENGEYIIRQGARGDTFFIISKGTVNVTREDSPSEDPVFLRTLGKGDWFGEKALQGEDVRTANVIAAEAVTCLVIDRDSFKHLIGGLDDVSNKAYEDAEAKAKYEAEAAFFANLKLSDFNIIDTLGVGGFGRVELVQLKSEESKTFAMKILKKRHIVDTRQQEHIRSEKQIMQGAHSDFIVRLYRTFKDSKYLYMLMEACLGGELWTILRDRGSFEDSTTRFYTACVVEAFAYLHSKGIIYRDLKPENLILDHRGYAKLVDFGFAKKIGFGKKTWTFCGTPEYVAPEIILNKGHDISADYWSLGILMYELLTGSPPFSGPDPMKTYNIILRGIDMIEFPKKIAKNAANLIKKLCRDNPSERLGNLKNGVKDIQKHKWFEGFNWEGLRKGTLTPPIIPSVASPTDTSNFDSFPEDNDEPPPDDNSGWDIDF

[15] = molecular target: T5, cGMP-dependent protein kinase 1 (Homo sapiens); conditions: at 1 µM
[16] = molecular target: T6, cGMP-dependent protein kinase 2 (Homo sapiens) (UniProt Q13237); conditions: at 0.1 µM
T6 sequence (whole entry): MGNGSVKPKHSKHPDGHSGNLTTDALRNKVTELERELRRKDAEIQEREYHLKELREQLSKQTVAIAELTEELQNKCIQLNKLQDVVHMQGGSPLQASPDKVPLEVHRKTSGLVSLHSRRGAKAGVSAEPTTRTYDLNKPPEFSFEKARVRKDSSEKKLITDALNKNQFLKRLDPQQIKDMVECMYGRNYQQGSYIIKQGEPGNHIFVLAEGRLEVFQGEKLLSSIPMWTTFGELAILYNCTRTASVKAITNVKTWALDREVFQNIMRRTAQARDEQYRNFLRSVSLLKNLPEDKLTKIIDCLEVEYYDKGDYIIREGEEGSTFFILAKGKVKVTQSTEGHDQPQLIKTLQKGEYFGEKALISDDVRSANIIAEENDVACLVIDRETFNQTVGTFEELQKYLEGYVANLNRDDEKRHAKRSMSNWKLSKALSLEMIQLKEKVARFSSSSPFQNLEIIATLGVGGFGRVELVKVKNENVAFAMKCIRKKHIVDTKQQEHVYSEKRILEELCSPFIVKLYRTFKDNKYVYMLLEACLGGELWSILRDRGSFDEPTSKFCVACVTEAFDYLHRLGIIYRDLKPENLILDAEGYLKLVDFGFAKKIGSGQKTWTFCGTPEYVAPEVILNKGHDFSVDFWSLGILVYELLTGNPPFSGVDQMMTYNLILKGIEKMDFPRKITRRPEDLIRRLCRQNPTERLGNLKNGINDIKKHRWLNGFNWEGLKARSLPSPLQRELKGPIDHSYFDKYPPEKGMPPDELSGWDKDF

[17] = molecular target: T6, cGMP-dependent protein kinase 2 (Homo sapiens); conditions: at 1 µM
[18] = molecular target: T7, cAMP-dependent protein kinase catalytic subunit PRKX (Homo sapiens) (UniProt P51817); conditions: at 0.1 µM
T7 sequence (whole entry): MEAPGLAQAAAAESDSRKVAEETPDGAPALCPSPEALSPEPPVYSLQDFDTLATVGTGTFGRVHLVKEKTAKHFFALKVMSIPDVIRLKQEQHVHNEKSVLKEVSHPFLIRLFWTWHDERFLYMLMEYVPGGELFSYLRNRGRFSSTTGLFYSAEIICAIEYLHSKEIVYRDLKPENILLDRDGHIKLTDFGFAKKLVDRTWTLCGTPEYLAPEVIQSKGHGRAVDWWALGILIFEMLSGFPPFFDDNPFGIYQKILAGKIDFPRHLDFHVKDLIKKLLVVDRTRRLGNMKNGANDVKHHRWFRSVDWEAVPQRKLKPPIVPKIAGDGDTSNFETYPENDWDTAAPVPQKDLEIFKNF

[19] = molecular target: T7, cAMP-dependent protein kinase catalytic subunit PRKX (Homo sapiens); conditions: at 1 µM
[20] = molecular target: Rho-associated protein kinase 1 (Homo sapiens) (UniProt Q13464); conditions: at 0.1 µM;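 further: values are mean percent inhibition of ROCK1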
Rho-associated protein kinase 1 (Homo sapiens), sequence (Q13464 2-1354 limits assumed): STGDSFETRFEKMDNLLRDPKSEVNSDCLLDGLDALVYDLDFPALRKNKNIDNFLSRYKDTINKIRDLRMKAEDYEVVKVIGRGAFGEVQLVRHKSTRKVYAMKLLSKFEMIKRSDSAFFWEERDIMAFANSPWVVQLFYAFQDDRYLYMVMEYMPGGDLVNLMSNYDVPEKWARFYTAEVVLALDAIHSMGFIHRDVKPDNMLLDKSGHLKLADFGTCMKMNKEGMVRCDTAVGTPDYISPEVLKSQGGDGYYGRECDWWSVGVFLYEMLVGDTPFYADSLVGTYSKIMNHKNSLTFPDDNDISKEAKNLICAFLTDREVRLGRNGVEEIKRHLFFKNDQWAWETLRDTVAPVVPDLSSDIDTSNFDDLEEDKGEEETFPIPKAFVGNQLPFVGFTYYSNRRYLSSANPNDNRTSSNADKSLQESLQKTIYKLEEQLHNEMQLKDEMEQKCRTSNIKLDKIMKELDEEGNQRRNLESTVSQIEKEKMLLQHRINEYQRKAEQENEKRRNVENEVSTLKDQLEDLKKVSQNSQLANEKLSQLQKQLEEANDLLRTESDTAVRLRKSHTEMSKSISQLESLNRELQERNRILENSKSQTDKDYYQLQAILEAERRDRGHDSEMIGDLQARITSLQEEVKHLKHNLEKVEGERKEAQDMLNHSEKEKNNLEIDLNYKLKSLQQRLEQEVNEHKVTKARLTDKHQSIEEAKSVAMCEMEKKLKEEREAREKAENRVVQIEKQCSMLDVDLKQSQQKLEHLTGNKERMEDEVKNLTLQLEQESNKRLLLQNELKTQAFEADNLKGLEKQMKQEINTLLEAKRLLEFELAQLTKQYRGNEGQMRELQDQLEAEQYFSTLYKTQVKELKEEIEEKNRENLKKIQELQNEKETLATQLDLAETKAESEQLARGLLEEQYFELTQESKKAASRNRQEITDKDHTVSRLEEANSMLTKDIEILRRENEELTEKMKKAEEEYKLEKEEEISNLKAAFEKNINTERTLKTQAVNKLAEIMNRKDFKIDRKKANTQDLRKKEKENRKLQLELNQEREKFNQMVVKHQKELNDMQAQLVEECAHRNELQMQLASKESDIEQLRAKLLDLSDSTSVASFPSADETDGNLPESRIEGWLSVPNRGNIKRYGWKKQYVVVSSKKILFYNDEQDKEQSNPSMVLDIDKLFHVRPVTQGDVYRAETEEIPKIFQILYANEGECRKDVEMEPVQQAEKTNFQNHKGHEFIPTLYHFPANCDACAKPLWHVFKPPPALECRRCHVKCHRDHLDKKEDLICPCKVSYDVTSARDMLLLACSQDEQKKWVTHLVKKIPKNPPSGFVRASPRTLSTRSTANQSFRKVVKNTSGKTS

Protein kinase C theta type (Homo sapiens), sequence (Q04759 whole entry, looked up): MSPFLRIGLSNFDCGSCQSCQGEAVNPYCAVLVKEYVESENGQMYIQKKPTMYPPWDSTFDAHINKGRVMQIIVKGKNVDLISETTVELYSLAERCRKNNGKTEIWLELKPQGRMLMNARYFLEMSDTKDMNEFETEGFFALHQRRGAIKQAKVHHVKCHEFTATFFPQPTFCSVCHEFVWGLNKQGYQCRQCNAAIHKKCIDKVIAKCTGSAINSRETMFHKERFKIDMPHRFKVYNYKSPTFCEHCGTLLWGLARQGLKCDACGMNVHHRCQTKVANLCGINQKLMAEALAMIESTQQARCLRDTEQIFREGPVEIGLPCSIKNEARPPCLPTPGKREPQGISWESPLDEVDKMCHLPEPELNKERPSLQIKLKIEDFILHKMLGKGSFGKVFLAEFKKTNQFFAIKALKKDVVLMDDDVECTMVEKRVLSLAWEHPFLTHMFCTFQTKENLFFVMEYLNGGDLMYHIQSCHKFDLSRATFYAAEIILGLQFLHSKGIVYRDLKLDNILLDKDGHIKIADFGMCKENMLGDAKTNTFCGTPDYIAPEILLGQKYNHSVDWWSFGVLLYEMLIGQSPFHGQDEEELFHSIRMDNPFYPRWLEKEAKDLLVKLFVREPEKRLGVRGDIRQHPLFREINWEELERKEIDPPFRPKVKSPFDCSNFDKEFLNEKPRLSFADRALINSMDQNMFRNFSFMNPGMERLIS
Protein kinase C beta type (Homo sapiens), sequence (P05771 2-671 limits assumed): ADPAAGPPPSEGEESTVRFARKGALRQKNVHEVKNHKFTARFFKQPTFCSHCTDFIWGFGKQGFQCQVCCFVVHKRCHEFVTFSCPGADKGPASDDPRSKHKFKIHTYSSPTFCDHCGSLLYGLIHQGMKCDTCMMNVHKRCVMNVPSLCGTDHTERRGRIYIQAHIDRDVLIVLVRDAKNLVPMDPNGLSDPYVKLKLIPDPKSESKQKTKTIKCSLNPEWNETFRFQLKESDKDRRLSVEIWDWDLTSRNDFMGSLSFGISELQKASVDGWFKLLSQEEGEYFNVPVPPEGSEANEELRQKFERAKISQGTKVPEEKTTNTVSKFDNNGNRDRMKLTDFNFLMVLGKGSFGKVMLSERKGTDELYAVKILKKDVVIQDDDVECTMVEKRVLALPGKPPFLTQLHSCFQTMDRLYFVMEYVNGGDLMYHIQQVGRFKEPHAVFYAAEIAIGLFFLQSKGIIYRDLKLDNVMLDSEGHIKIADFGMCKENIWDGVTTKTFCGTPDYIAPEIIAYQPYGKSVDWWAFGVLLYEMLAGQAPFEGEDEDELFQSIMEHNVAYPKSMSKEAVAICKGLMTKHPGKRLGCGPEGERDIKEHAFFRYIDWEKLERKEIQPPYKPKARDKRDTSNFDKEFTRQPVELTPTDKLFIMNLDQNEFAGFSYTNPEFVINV

Compound	inhibition [1]	inhibition [2]	inhibition [3]	inhibition [4]	inhibition [5]	inhibition [6]	inhibition [7]	inhibition [8]	inhibition [9]	inhibition [10]	inhibition [11]	inhibition [12]	inhibition [13]	inhibition [14]	inhibition [15]	inhibition [16]	inhibition [17]	inhibition [18]	inhibition [19]	inhibition [20]
CN(C)CCCNc1nccc(-c2c(-c3ccc(F)cc3)nn3cc(C(F)(F)F)ccc23)n1	4.68%	0.91%	2.26%	0.23%	0.19%	0.57%	3.33%	-1.67%	0.04%	-1.36%	0.34%	-1.49%	-0.32%	1.15%	3.76%	1.88%	3.07%	1.15%	-0.47%	0.76%
O=C(NCC1CC1)c1ccc(-c2cccc(C(=O)NC3CC3)c2)cc1	-1.2%	2.21%	3.55%	1.24%	-0.68%	0.69%	-1.18%	1.97%	2.45%	2.36%	2.14%	2.87%	1.81%	3.32%	1.97%	1.23%	0.42%	0.49%	-0.06%	1.17%
FC(F)(F)c1cccc(Nc2nccc(-c3cnn4nc(-c5ccccc5)ccc34)n2)c1	1.78%	0.68%	0.06%	1.79%	2.39%	1.28%	1.35%	2.1%	3.92%	1.86%	1.49%	1.55%	2.61%	1.17%	-0.32%	1.44%	-1.07%	1.18%	0.74%	0.77%
